# Compound activity: PubChem BioAssay, several laboratories
# A3G deaminase = APOBEC3G DNA deaminase inhibitors, primary screen, biochemical, fluorescence, single-stranded DNA substrate, uHTS; DNA dC->dU-editing enzyme APOBEC-3G (Homo sapiens), Q9HC16; inhibition, % at 20 µM; recombinant A3G, ssDNA deamination FAM/TAMRA fluorescence; hit rate 0.28% among 330,000;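 active means inhibition of at least 40% at 20 µM, with no more than 30% in the related APOBEC3A deaminase screen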
# A3A deaminase = APOBEC3A ssDNA deaminase inhibitors, primary screen, selectivity assay for APOBEC3G inhibitor project, biochemical, FAM/TAMRA oligo cleavage fluorescence; inhibition, % at 20 µM; DNA dC->dU-editing enzyme APOBEC-3A (Homo sapiens), P31941; recombinant A3A, FAM/TAMRA ssDNA deamination fluorescence; hit rate 0.41% among 330,000;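 active means at least 40% inhibition at 20 µM here, with at most 30% in a related deaminase screen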
# ALR inh = inhibitors of human ALR sulfhydryl oxidase, primary screen, biochemical, H2O2 detection, HRP-luminol luminescence, single point; hit rate 3.8% among 290,000; inhibition, % (test concentration not listed); AID 485317, 2010; purified ALR, DTT oxidation; FAD-linked sulfhydryl oxidase ALR (Homo sapiens), P55789;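 active means mean replicate inhibition above about 79%, with every replicate also reaching it, limit read from the data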
# Target sequence (P55789 whole entry, looked up): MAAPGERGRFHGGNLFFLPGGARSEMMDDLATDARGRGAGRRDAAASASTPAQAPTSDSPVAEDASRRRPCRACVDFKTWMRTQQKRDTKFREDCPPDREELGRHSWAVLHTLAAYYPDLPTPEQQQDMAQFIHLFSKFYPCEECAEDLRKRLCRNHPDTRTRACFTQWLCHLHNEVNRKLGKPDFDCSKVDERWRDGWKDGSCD
# rCAG RNA binder = binders of r(CAG) RNA repeats, primary screen, biochemical, fluorescence; r(CAG) RNA repeat, TO-PRO-1 dye displacement fluorescence; inhibition, % at 3 µM; AID 651821, 2012; hit rate 1.3% among 370,000;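 active means inhibition above the plate cutoff, the mean of all test compounds on that plate plus 3 SD, cut at about 35% in these data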;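 further: higher means more dye released from RNA so lower well fluorescence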
# aDG glyco up = activators of alpha-DG glycosylation, primary screen, uHTS, Pro5-aDG cells, AlphaScreen; activation, % at 10 µM; hit rate 0.22% among 360,000; alpha-DG glycosylation AlphaScreen (IIH6); 0% Pro5, 100% B10-LARGE cell signal; AID 624168, 2012;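 active means activation of at least 8% versus controls, or a plate z-score of at least 8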;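 further: Pro5 are CHO cells carrying HIG-tagged alpha-DG that lacks glycosylation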
# PHOSPHO1 block = PubChem AID 1565. Phosphoethanolamine/phosphocholine phosphatase (Homo sapiens), Q8TCT1. recombinant PHOSPHO1, absorbance phosphatase assay. inhibition, % at 13.3 µM. hit rate 1.1% among 290,000; in the data active means inhibition above about 60%
# Target sequence (Q8TCT1 whole entry, looked up): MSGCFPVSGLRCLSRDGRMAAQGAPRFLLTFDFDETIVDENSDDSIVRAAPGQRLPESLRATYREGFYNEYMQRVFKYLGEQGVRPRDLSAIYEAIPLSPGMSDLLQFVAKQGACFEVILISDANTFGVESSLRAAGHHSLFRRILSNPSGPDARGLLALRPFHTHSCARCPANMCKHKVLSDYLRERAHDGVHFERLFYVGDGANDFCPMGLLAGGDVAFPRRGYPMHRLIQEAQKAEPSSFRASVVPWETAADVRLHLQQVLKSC
# A number is an active result; n = inactive; x = no result shown. An excerpt weighted towards active compounds, which were near 5.4% of everything screened.
SMILES,A3G deaminase,A3A deaminase,ALR inh,rCAG RNA binder,aDG glyco up,PHOSPHO1 block
Nc1ncnc2c1ncn2[C@@H]1O[C@H](C(=O)N[C@@H](CCc2ccccc2)C(=O)O)[C@@H](O)[C@H]1O,x,x,x,n,x,x
Oc1ccc2ccccc2c1C=Nc1ccc(N2CCOCC2)cc1,n,n,x,n,x,n
CC1(C(=O)NS(=O)(=O)c2ccc3c(c2)CCO3)CCN1C(=O)C1(c2ccc(Cl)cc2)CC1 (configuration not stated),x,x,x,n,n,x
CN1Cc2nnn(Cc3ccccc3)c2-c2cc(N3CCCC3)ccc2S1(=O)=O,x,x,x,n,x,x
O=C1NC[C@H](CCCCN2C[C@@H](Cc3ccccc3)N(CC3CCCCC3)C(=O)C2=O)N(CCC2CCCCC2)C1=O,x,x,x,n,n,x
CC(CN1CCN(c2ccccc2)CC1)c1ccccc1 (configuration not stated),n,n,98,n,n,n
CCN(CC)c1ccc(C2C(C(=O)OCCOC)=C(C)NC3=C2C(=O)CC(C)(C)C3)cc1 (configuration not stated),n,n,99,n,n,n
Cc1oc2c(O)c(O)ccc2c(=O)c1-c1cnn(-c2ccccc2)c1,n,n,100,n,n,n
CCOc1ccc(Oc2c(Cl)c(Br)nn(Cc3cccc4ccccc34)c2=O)cc1,x,x,x,n,x,x
Cc1cc(C(F)(F)F)nn1CC(=O)NNC(=S)Nc1ccc(Cl)cc1,n,n,n,n,n,91
Cc1ccc(-c2cc(-c3nnc4sc(Cc5cccs5)nn34)[nH]n2)cc1,x,x,x,n,x,x
Nc1[nH]c(C(=O)c2ccc(Br)cc2)c(-c2ccc(Cl)cc2[N+](=O)[O-])c1C(=O)NCCc1c[nH]c2ccccc12,x,x,x,n,x,x
COC(=O)[C@]12C[C@H](CC(=O)NCCC(C)C)C(=O)N(Cc3ccccc3)C1=C[C@H](C(C)C)O[C@@H]2C1CC1,x,x,x,n,x,x
CCC(C)NC(=O)CS(=O)Cc1nc(-c2cccc(OC)c2)oc1C (configuration not stated),n,n,99.2,n,n,n
Cc1cc(C(=O)N2CCCC(Nc3ccccc3)C2)c2ccc(F)cc2n1 (configuration not stated),n,n,99,n,n,n
O=C(Nc1nnc(S(=O)(=O)N2CCOCC2)s1)c1ccccc1,n,n,98.6,n,n,n
CCN1CCN(C(c2ccccc2)c2nnnn2Cc2ccc3c(c2)OCO3)CC1 (configuration not stated),n,n,n,n,n,61
CCOC(=O)c1cc2c(=O)n3cccc(C)c3nc2n(Cc2ccco2)c1=NC(=O)c1ccccc1,n,n,89,n,n,n
Cc1ccc2[nH]cc(CCNC(=O)c3cccnc3)c2c1,n,n,96,n,n,n
O=C(CC(SCCO)c1ccc(F)cc1)c1ccco1 (configuration not stated),n,n,89,n,n,n
O=C(Nc1ccccc1)c1ccccc1NS(=O)(=O)c1ccc(Cl)s1,n,n,n,60.0,n,n
COc1ccc(C(=O)Nc2ccc(S(=O)(=O)Nc3ncccn3)cc2)cc1OC,n,n,n,n,n,60
CCNC(=O)C1CCCN(Cc2ccc(C)c3ccccc23)CC1 (configuration not stated),x,x,x,x,n,x
CCOC(=O)N1CCN(C(=O)C[C@H]2C[C@@]3(C(=O)OC)C(=C[C@H](C(C)C)O[C@@H]3C3CC3)N(CCC3=CCCCC3)C2=O)CC1,x,x,x,n,x,x
COc1ccc(N2CCCN(CC(=O)Nc3ccc(Cl)c(Cl)c3)CC2)cc1,x,x,x,n,x,x
SMILES,A3G deaminase,A3A deaminase,ALR inh,rCAG RNA binder,aDG glyco up,PHOSPHO1 block
CCN(CC)c1ccc(C=NNC(=O)Cc2cc(=O)[nH][nH]2)c(O)c1,x,x,x,n,x,x
CCN=C1S/C(=C\c2ccc(-c3cccc(C(=O)O)c3)o2)C(=O)N1CC,n,n,n,x,n,n
Nc1ccc2c(c1)COc1ccccc1O2,n,n,99.1,n,n,n
O=S(=O)(CCN1CCCCC1)CCS(=O)(=O)CCN1CCCCC1,x,x,x,n,n,x
c1ccc(CCn2nnnc2CN2CCCc3ccccc32)cc1,n,n,89,n,n,64
Cc1ccccc1OCCC(=O)Nc1ccccc1C(=O)N1CCCCC1,n,n,n,n,n,x
Nc1ccn([C@@H]2O[C@H](C(=O)N[C@H](Cc3ccccc3)C(=O)N3CCSC3)[C@@H](O)[C@H]2O)c(=O)n1,x,x,x,n,x,x
O=C(CSc1ncccc1-c1nc2ccccc2[nH]1)NC1CC1,n,n,n,n,n,n
COc1cc(C(=O)C(=O)c2ccc(O)c(OC)c2)ccc1O,n,n,99.5,n,n,n
COc1ccccc1N1CCN(C(=O)Cc2ccc(Cl)cc2)CC1,n,n,x,n,n,n
C=CCN=c1scc(C)n1/N=C/c1ccc(O)c(O)c1,n,n,99,n,n,n
O=C(CCS(=O)(=O)c1cccs1)N1CCN(c2ccc(F)cc2)CC1,n,n,n,n,n,n
CCN(c1ccccc1)C1(O)C(=O)c2ccccc2C1=O,n,n,95.3,n,n,n
Cc1cccc(NC(=O)CC2SC(=O)N(c3ccccc3)C2=O)c1 (configuration not stated),n,n,98,n,n,n
Cc1[nH]n(-c2ccccc2)c(=O)c1/C=N/O,n,n,n,n,n,n
Cc1cc(/C=N/n2cnnc2)c(C)n1-c1ccc(OCc2ccccc2F)cc1,n,n,n,n,5.9,n
CCN(CC)C(=O)CSc1nc2c(sc(=S)n2-c2ccccc2)c(=O)n1-c1ccccc1OC,n,n,x,n,n,n
CCCCOCCCNC(=O)C[C@H]1C[C@@]2(C(=O)OC)C(=C[C@H](C3CCCC3)O[C@@H]2C)N(Cc2ccccc2)C1=O,x,x,x,n,x,x
CCOC(=O)c1sc2nc(C3CC3)cc(-c3ccc(F)cc3)c2c1N,n,n,n,n,n,n
COc1ccc(S[C@]2(C(=O)N3CCN(c4ncccn4)CC3)CC(=O)N(c3ccccc3)[C@@H]2c2ccc(OC)cc2)cc1,x,x,x,n,x,x
CCN(C(=O)COC(=O)c1cc2c(s1)CCCCC2)C1CCS(=O)(=O)C1 (configuration not stated),n,n,n,n,n,x
C=CCNC(=S)NNC(=O)c1ccc(OCC(C)C)cc1,n,n,n,x,n,60
COc1cccc(NC(=O)C2C3C=CC(O3)C2C(=O)NCc2cccnc2)c1 (configuration not stated),n,n,98.0,n,n,n
COC(=O)C1CN(Cc2cn(Cc3ccc(OC)cc3)nn2)CCS(=O)(=O)N1Cc1ccc(C)cc1 (configuration not stated),x,x,x,n,x,x
